# Measured values as given in article PMC7862700, “An all-to-all approach to the identification of sequence-specific readers for epigenetic DNA modifications on cytosine”.
# Columns and labels:
# Test in all cases: DAPPL (digital affinity profiling via proximity ligation, sequencing); 10 mM Tris-HCl pH 7.5, 50 mM NaCl, 1 mM DTT, 4% glycerol, room temperature, 30 min; GST-TFs on glutathione beads, 16-mer random dsDNA library, 0.1% formaldehyde crosslink after washing; high values mean tight binding
# Details in all cases: protein: recombinant; tags: N-terminal GST; dsDNA, one strand shown
# FLI1 = target: T1, FLI1 (Homo sapiens, UniProt Q01543 1-452)
# T1 sequence: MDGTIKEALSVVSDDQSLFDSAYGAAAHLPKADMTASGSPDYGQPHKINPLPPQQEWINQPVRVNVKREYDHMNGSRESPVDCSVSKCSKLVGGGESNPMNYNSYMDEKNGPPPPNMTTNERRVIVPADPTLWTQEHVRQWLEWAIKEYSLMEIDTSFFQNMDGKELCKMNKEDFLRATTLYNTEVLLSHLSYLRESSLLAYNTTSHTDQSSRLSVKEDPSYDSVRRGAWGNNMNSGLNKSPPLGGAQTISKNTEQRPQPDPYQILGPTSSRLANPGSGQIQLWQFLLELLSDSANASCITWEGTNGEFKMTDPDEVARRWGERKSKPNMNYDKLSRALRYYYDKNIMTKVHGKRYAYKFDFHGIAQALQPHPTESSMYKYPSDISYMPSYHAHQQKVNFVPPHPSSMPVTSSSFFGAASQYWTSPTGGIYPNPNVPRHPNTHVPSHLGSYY
# Summary of the method: (§1)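 Binding signal is each hexamer's read frequency for a factor divided by its frequency in the tag-only sample. The factors were GST-fused human transcription factors from yeast, captured on glutathione beads, DNA-barcoded and pooled with that sample. Pools were incubated with 200 nmole of a random double-stranded 16-mer DNA library in Tris/NaCl/DTT/glycerol buffer at room temperature for 30 min, then washed, crosslinked with 0.1% formaldehyde, proximity-ligated with BsaI/T4 ligase (1 h, 37 °C), PCR-amplified and sequenced on an Illumina NextSeq500.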
# ELK1 = target: T2, ELK1 (Homo sapiens, UniProt P19419 1-428)
# T2 sequence: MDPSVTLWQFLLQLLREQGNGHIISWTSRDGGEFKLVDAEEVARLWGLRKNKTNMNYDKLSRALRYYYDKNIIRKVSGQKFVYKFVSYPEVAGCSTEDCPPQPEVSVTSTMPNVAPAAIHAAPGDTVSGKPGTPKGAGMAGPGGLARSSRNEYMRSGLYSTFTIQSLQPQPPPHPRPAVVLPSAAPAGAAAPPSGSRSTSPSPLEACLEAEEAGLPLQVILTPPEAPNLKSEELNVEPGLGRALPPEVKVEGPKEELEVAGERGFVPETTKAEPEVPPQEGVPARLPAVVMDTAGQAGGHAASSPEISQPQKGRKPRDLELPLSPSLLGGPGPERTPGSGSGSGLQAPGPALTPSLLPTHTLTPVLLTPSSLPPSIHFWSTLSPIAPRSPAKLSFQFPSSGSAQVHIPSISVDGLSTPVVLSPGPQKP
# Summary of the method: as §1
# GABPA = target: T3, GABPA (Homo sapiens, UniProt Q06546 1-454)
# T3 sequence: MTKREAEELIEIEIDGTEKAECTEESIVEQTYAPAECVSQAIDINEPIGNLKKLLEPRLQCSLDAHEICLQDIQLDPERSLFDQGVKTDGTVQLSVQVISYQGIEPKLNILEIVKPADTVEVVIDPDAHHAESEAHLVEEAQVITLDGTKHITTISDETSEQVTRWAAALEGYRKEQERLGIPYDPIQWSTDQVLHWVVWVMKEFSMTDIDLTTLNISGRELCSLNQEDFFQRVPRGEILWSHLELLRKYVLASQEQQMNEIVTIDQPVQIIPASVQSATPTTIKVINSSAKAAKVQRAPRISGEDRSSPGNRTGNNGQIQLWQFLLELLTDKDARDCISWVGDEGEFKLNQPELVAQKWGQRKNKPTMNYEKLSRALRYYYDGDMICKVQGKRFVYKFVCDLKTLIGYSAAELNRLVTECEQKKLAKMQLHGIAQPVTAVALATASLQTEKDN
# Summary of the method: as §1
# ERG = target: T4, ERG (Homo sapiens, UniProt P11308 1-479)
# T4 sequence: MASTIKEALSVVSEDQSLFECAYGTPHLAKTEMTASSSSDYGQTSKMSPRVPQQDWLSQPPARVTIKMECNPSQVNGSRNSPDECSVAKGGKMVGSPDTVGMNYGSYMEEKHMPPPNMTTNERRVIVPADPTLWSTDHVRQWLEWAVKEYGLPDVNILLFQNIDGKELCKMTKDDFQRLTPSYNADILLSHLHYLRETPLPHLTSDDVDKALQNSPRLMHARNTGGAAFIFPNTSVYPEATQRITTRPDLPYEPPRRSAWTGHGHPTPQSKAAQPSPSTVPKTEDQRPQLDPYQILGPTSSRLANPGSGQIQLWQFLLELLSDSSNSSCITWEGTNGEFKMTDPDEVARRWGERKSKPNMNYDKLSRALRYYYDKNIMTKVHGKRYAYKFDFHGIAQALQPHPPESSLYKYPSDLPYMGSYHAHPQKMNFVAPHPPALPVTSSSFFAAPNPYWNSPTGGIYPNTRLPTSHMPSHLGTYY
# Summary of the method: as §1
# ELF1 = ELF1 (Homo sapiens, UniProt P32519 1-619)
# Summary of the method: as §1
# EHF = target: T5, EHF (Homo sapiens, UniProt Q9NZC4 1-300)
# T5 sequence: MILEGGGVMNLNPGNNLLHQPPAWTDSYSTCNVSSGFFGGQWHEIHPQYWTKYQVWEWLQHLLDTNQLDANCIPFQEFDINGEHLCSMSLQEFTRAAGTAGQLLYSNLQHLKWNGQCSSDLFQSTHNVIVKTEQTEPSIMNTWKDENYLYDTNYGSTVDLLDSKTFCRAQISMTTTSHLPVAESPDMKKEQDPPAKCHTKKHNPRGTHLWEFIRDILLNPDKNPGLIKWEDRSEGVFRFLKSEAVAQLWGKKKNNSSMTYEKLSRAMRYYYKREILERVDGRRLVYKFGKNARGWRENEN
# Summary of the method: as §1
# SPI1 = SPI1 (Homo sapiens, UniProt P17947 1-270)
# Summary of the method: as §1
# SPIB = SPIB (Homo sapiens, UniProt Q01892 1-262)
# Summary of the method: as §1
# ELK3 = target: T6, ELK3 (Homo sapiens, UniProt P41970 1-407)
# T6 sequence: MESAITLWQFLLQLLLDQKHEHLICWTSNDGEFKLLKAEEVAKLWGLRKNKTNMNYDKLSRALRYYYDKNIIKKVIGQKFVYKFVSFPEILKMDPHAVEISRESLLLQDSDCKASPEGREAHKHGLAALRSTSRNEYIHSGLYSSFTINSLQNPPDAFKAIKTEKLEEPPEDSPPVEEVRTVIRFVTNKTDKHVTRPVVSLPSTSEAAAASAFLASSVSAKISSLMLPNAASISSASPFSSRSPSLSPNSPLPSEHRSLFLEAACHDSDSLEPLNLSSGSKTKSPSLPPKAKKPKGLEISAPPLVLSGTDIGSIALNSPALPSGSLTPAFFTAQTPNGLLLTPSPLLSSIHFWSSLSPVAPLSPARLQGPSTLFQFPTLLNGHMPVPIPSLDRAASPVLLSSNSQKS
# Summary of the method: as §1
# Sequence of SPIB (Q01892 whole entry): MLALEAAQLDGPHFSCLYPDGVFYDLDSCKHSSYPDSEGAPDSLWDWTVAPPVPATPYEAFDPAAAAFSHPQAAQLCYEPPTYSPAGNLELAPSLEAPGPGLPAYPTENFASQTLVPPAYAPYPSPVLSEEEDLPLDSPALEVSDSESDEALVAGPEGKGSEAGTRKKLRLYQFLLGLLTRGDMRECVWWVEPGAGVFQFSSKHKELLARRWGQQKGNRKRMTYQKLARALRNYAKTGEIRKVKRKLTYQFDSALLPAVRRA
# Sequence of ELF1 (P32519 whole entry): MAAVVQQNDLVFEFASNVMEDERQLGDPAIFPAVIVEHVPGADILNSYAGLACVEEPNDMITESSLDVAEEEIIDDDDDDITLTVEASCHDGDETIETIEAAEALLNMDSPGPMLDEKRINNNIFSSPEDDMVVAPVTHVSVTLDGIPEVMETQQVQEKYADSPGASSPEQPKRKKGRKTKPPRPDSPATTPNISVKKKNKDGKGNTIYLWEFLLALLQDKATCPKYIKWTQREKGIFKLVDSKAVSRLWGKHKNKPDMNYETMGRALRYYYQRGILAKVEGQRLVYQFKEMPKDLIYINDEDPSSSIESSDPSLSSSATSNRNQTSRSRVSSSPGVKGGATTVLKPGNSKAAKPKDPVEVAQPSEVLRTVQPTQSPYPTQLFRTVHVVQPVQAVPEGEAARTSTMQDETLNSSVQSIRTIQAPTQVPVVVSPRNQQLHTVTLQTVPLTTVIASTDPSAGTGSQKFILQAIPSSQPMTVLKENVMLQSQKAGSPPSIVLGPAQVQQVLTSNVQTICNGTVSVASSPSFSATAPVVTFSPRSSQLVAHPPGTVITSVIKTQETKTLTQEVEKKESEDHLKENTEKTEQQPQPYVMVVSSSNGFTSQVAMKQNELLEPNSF
sequence,measurement,setting,value
TCTCCG,binding signal,FLI1,"1.51 fold enrichment (6-mer frequency, TF over GST control)"
same,binding signal,ELK1,"1.49 fold enrichment (6-mer frequency, TF over GST control)"
same,binding signal,GABPA,"1.57 fold enrichment (6-mer frequency, TF over GST control)"
same,binding signal,ERG,"1.42 fold enrichment (6-mer frequency, TF over GST control)"
same,binding signal,ELF1,"1.6 fold enrichment (6-mer frequency, TF over GST control)"
same,binding signal,EHF,"1.57 fold enrichment (6-mer frequency, TF over GST control)"
same,binding signal,SPI1,"1.54 fold enrichment (6-mer frequency, TF over GST control)"
same,binding signal,SPIB,"1.52 fold enrichment (6-mer frequency, TF over GST control)"
same,binding signal,ELK3,"1.38 fold enrichment (6-mer frequency, TF over GST control)"
